Results from the supplement of paper PMC11732987, “Enantioselective OTUD7B fragment discovery through chemoproteomics screening and high-throughput optimisation” (Communications Chemistry, 2025).

Legend:
Experiment in all cases: log2 ratio of Biotin-Ahx-Ub-VS probe labelling (fragment/DMSO); higher = less target engagement (more negative = stronger competition), active = hit call of the paper (q ≤ 0.05, log2 ratio ≤ -1)
Conditions in all cases: compound concentration: 200 uM; treatment time: 3 h
USP34 = USP34 (UniProt Q70CQ2)
USP34, sequence (Q70CQ2 whole entry, the tested form may be a part): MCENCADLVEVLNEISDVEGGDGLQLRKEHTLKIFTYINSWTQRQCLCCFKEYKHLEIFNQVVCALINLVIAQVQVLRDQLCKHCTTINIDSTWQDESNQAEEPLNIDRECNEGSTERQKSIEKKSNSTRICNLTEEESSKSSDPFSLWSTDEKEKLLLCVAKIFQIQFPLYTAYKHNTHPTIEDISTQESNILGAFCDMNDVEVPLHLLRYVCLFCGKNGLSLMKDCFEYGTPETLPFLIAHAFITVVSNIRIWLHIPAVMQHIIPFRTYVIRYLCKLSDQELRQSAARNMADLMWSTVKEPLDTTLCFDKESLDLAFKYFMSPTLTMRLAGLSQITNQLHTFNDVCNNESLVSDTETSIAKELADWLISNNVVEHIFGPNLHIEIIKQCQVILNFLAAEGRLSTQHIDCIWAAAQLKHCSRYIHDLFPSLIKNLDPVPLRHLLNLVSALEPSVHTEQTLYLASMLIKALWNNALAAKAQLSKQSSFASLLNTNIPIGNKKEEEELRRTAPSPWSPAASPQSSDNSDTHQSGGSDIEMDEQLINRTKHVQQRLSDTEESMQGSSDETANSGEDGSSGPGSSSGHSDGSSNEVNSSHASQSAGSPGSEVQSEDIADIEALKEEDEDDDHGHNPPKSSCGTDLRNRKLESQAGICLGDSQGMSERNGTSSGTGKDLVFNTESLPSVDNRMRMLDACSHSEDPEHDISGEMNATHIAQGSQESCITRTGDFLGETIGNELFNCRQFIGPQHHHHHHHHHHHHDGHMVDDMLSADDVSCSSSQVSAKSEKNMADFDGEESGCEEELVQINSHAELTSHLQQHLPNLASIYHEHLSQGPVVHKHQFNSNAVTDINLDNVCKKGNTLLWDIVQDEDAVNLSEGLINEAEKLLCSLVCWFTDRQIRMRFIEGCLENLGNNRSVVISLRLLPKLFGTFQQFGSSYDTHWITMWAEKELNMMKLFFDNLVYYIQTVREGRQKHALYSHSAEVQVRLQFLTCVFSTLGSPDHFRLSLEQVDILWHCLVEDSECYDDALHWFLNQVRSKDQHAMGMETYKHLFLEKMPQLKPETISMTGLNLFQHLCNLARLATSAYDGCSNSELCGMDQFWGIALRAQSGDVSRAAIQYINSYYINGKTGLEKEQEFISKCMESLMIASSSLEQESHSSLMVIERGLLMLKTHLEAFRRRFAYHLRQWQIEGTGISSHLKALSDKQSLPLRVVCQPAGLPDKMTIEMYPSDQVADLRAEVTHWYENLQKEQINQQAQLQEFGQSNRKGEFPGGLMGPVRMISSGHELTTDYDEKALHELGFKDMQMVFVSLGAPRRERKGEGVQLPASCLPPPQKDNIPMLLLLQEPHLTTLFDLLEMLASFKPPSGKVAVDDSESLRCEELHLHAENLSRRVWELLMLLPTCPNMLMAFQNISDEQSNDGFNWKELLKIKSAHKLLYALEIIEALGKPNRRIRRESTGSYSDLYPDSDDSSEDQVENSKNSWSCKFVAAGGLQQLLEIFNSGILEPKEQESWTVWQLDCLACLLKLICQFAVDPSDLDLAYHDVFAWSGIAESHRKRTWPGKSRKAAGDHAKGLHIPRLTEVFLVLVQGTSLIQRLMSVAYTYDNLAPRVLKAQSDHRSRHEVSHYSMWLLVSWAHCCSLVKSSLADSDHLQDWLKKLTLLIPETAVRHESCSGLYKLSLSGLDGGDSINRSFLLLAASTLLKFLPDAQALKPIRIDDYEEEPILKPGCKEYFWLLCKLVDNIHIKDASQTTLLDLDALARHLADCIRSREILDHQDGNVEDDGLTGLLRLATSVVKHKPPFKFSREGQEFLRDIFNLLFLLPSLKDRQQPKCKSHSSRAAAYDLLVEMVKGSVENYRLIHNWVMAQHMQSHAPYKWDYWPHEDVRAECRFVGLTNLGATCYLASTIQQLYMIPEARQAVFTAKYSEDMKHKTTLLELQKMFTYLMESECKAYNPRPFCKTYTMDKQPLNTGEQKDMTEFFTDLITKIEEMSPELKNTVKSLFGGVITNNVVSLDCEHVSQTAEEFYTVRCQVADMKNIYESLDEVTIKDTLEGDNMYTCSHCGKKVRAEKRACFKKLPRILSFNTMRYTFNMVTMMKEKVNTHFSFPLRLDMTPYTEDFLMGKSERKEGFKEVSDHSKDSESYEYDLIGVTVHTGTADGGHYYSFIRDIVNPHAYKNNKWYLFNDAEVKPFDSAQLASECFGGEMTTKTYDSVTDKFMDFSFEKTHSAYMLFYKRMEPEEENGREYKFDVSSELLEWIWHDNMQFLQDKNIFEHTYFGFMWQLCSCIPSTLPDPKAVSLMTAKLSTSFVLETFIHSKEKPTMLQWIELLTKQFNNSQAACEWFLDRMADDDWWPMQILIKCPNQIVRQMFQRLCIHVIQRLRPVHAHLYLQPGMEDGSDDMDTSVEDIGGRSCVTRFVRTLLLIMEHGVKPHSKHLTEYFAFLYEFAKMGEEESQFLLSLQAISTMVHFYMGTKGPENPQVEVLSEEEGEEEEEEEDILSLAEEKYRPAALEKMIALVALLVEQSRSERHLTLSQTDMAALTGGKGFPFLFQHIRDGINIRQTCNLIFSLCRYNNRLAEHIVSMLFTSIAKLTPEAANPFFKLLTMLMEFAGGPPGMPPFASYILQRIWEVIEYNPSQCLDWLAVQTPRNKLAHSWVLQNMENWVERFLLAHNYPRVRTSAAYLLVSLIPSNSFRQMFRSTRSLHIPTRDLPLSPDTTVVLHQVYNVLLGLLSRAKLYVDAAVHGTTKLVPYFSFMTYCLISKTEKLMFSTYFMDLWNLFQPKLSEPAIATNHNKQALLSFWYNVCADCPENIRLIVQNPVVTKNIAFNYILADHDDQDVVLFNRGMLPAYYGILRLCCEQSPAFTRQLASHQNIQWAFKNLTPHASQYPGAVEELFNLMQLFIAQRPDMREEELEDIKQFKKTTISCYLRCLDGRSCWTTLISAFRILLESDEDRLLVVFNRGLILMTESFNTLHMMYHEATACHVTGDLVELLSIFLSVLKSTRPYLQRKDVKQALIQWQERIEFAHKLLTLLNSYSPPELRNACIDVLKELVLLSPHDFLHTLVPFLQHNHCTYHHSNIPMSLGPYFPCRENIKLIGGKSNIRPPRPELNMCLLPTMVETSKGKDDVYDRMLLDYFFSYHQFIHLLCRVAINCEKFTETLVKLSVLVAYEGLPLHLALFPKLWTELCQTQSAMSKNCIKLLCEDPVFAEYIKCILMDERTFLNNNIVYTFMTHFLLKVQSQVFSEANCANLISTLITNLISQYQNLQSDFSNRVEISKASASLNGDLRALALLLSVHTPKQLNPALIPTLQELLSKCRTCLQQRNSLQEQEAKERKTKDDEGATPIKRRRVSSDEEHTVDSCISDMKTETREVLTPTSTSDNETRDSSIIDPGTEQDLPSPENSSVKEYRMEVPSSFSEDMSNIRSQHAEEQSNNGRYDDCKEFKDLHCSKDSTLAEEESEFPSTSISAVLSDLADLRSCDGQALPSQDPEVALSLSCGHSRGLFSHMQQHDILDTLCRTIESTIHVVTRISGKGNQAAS
Procedure, shortened: (§1)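 Labelled DUBs from HEK293T lysate were NeutrAvidin-enriched, digested with LysC and trypsin, and run by diaPASEF LC-MS/MS. Before that, each 495 µg sample in Tris/CHAPS/IGEPAL buffer with protease inhibitors was treated in triplicate with fragment at 200 µM or vehicle for 3 h, then with Biotin-Ahx-Ub-VS at 0.5 µM final for 1 h. Values are average log2 ratios of fragment over vehicle by unpaired t-test, based on global-median-normalised Spectronaut label-free quantities from proteins with ≥2 unique peptides.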

USP36 = molecular target: T1, USP36 (UniProt Q9P275)
T1 sequence (whole entry): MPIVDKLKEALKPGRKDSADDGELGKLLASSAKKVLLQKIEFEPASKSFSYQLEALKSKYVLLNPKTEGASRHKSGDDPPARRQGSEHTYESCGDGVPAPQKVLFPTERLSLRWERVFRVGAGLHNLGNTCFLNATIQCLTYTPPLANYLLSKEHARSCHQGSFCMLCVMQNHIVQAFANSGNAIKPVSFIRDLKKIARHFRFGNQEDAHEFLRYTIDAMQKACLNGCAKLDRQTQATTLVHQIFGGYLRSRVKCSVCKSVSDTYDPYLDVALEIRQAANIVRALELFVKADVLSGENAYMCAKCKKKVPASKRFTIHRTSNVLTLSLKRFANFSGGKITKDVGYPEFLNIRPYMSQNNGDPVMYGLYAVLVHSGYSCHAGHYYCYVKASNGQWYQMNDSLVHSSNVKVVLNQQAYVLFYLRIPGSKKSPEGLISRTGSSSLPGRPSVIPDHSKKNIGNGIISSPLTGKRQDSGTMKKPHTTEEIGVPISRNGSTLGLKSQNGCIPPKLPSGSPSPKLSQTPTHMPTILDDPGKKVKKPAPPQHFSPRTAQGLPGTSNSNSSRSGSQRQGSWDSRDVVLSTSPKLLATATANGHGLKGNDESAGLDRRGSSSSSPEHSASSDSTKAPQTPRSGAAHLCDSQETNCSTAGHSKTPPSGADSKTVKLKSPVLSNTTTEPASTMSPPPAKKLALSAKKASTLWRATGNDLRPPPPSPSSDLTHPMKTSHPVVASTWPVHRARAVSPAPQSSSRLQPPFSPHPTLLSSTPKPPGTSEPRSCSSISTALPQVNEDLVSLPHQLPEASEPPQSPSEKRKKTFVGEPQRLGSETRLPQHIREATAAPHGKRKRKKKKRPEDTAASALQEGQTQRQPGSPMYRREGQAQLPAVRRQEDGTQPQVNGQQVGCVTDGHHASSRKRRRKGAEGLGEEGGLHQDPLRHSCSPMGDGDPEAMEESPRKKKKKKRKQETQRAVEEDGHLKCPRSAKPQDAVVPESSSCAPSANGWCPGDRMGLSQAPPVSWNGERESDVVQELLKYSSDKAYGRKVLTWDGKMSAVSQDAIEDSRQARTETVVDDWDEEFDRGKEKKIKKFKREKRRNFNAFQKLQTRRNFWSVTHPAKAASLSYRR
Procedure, shortened: as §1

USP38 = molecular target: T2, USP38 (UniProt Q8NB14)
T2 sequence (whole entry): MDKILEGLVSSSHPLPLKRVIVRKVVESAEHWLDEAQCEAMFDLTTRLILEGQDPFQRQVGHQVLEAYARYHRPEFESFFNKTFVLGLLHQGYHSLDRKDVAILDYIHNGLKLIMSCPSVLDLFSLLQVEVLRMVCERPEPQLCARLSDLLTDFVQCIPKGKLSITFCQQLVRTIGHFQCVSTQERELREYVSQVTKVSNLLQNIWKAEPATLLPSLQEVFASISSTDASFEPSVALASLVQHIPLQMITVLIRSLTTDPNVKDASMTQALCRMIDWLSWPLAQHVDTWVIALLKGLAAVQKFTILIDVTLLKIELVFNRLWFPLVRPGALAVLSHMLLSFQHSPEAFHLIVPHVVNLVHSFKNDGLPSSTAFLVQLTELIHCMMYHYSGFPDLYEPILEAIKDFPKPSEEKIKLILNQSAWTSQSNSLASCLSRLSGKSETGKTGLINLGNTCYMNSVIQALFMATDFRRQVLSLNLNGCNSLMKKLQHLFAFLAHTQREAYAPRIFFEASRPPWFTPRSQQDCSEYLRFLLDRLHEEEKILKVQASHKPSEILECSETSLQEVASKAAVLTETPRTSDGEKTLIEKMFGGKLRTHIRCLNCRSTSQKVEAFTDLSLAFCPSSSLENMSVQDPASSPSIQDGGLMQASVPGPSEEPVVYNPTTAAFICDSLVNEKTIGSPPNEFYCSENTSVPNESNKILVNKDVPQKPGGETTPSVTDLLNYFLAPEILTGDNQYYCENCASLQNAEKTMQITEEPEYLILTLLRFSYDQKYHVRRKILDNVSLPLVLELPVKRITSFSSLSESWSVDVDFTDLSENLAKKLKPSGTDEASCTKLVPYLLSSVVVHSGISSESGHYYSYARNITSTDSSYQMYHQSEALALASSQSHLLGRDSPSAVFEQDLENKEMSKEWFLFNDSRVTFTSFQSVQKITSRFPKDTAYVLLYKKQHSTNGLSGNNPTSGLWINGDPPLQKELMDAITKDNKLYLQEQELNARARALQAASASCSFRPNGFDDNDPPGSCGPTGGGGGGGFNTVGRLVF
Procedure, shortened: as §1

USP39 = molecular target: T3, USP39 (UniProt Q53GS9)
T3 sequence (whole entry): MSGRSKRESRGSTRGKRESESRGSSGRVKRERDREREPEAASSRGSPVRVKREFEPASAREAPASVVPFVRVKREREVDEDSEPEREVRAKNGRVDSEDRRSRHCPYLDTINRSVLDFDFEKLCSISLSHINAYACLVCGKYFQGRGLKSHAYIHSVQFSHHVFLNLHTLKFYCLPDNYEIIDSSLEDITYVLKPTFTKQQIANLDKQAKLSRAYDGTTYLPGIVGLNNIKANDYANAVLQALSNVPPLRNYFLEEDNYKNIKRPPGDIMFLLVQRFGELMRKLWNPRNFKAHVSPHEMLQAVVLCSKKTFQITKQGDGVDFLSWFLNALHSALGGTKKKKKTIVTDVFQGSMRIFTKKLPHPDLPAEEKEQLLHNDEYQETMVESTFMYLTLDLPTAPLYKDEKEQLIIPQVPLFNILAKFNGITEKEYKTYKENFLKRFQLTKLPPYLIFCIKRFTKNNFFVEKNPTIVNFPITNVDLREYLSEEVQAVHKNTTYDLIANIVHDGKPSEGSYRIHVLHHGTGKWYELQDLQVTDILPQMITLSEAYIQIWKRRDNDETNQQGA
Procedure, shortened: as §1

USP4 = molecular target: T4, USP4 (UniProt Q13107)
T4 sequence (whole entry): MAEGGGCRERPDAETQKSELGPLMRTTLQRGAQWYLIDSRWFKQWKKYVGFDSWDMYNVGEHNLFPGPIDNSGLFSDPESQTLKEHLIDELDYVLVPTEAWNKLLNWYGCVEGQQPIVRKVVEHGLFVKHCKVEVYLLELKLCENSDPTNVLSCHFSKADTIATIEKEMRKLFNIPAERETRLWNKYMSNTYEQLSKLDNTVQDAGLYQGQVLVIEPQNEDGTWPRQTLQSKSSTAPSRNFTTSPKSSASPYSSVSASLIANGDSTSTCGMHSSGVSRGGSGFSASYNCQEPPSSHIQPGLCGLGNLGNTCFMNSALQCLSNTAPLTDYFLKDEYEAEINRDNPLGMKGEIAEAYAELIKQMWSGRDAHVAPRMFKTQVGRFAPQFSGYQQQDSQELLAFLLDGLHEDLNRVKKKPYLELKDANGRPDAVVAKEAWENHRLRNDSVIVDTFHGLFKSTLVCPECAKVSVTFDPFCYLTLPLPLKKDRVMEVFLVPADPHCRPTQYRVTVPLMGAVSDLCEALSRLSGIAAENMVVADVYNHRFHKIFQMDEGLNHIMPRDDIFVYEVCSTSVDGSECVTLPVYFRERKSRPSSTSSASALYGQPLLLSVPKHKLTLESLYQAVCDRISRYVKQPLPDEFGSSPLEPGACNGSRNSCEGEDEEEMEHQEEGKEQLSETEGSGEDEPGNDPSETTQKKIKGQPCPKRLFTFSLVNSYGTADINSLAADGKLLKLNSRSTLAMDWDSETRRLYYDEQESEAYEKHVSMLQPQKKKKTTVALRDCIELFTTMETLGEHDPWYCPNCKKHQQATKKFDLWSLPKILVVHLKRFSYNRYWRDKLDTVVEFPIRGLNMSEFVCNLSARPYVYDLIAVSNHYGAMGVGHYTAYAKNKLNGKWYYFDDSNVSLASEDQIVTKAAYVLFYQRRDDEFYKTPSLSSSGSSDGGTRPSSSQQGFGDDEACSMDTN
Procedure, shortened: as §1

Measured: log2 ratio of Biotin-Ahx-Ub-VS probe labelling

Cc1nc(CC2CCN(C(=O)CCl)CC2)no1
inactive: USP34 -0.459 | USP36 -0.425 | USP38 -0.544 | USP39 0.344 | USP4 -0.686
